Results published in PubChem BioAssay (Tox21).
Records with an inconclusive call do not appear. Active and inactive are the calls of the source. Unless noted, calls come from the whole dose curve; as a rule, active = well fitted curve in the direction sought with a large enough effect in the repeat runs; inconclusive = weak or mixed curves; inactive = no such curve, though single readings can be large; an effect the other way counts as inactive or inconclusive.

Experiments:
[1] = qHTS assay to identify small molecule agonists of the estrogen receptor alpha (ER-alpha) signaling pathway in the presence of an antagonist - cell viability counter screen (AID 1259386);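 note: cells exposed to compounds for 22 h at 37 °C before the viability read; nearly all actives have a fitted effect of over 30% in size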; note: potency is the fitted concentration of half-maximal effect; for activity change, negative = cytotoxicity: series mostly up to about 92 µM
Procedure, shortened: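 In this counter screen, compound effects on VM7Luc4E2 viability were tested in the presence of the antagonist ICI-182,780 at 10.0nM final. Compounds were dosed at 15 concentrations, exposure lasted 22hr, and the CellTiter-Fluor signal was read.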

[2] = target: Progesterone receptor (Homo sapiens) (UniProt P06401); experiment: qHTS assay to identify small molecule agonists of the progesterone receptor (PR) signaling pathway (AID 1346784; calls by dose curve; note: nearly all actives have a fitted effect of over 30% in size)
Sequence of Progesterone receptor (Homo sapiens) (P06401 whole entry, looked up): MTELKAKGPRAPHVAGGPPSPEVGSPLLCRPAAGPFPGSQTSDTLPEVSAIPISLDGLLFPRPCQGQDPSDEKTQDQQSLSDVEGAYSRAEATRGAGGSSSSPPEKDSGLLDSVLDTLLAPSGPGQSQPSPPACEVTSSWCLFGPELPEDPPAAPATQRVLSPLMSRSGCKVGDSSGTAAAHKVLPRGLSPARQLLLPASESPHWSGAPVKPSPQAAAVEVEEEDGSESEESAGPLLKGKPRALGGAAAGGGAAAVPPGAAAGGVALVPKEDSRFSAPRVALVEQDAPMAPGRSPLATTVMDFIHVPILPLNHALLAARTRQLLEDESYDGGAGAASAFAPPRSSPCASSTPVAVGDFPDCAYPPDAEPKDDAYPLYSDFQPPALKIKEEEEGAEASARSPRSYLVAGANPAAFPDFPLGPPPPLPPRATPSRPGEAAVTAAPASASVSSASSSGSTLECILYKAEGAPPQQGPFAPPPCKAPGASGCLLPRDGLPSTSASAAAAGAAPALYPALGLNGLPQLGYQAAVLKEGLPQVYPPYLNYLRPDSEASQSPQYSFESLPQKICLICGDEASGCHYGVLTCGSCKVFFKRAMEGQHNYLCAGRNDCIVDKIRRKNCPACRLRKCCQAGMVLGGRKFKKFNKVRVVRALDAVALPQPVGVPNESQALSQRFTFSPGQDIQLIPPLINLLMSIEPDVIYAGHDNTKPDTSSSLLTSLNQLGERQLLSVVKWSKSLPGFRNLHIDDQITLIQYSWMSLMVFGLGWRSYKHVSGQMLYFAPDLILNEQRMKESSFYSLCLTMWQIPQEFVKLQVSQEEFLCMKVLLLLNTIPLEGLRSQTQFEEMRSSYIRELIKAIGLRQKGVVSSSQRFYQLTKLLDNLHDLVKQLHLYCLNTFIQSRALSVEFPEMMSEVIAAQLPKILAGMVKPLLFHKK
Procedure, shortened: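 Fluorescence from LiveBLAzer B/G FRET substrate cleavage (2 hr, RT) reported PR activation in PR-UAS-bla HEK 293T cells treated 16 hr at 37C/5% CO2 with compounds; medium contained 2% charcoal-stripped FBS.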

[3] = target: Progesterone receptor (Homo sapiens) (UniProt P06401); experiment: qHTS assay to identify small molecule antagonists of the progesterone receptor (PR) signaling pathway (AID 1346795; active = well fitted inhibition curve with a large enough effect in the signal ratio in the repeat runs, not every such curve was filed as active; the % refers to the signal ratio)
Procedure, shortened: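 Fluorescence intensity measured 2 hr after adding beta-lactamase FRET substrate to PR-UAS-bla HEK293T cells that had been co-treated 16 hr with compound and 1 nM R5020 (final concentration) in 2% charcoal-stripped FBS.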

[4] = qHTS assay to identify small molecule antagonists of the progesterone receptor (PR) signaling pathway - cell viability counter screen (AID 1346798); note: series mostly up to about 92 µM; nearly all actives have a fitted effect of over 50% in size
Procedure, shortened: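 CellTiter-Glo luminescence; PR-UAS-bla HEK293T, 3,000 cells/well; compound + R5020, 16 hr, 37C/5% CO2; 30 min RT before read.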

[5] = qHTS assay to identify small molecule antagonists of the TGF-beta/Smad signaling pathway - cell viability counter screen (AID 1346824); note: nearly all actives have a fitted effect of over 50% in size
Procedure, shortened: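 SBE-bla HEK 293T cells, incubated overnight, then compound plus 0.25 ng/mL TGF-beta1 (stock added) for 5 hr at 37 C. Viability was read in the same wells by CellTiter-Glo luminescence after 30 min at room temperature.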

[6] = qHTS assay to identify small molecule agonists of the TGF-beta/Smad signaling pathway - cell viability counter screen (AID 1346829); note: top concentration of the series differs between compounds; nearly all actives have a fitted effect of over 45% in size
Procedure, shortened: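 In parallel with the Smad reporter read, viability of HEK 293T cells stably carrying SBE-bla is quantified by ATP luminescence following 5 hr compound treatment.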

[7] = qHTS assay to identify small molecule agonists of the TGF-beta/Smad signaling pathway (AID 1346859; active = well fitted activation curve with a large enough effect in the signal ratio in the repeat runs, not every such curve was filed as active; the % refers to the signal ratio; note: series mostly up to about 77 µM)
Procedure, shortened: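 After overnight seeding, SBE-bla HEK 293T cells are dosed with compounds in DMSO and kept 5 hr at 37 C, 5% CO2. LiveBLAzer-type FRET substrate is then applied for 2 hr at room temperature.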

[8] = target: Thyrotropin-releasing hormone receptor (Homo sapiens) (UniProt P34981); experiment: qHTS assay to identify small molecule antagonists of the thyrotropin-releasing hormone receptor (TRHR) signaling pathway (AID 1346877; active = well fitted inhibition curve with a large enough effect in the repeat runs, not every such curve was filed as active; note: series mostly up to about 51 µM)
Sequence of Thyrotropin-releasing hormone receptor (Homo sapiens) (P34981 whole entry, looked up): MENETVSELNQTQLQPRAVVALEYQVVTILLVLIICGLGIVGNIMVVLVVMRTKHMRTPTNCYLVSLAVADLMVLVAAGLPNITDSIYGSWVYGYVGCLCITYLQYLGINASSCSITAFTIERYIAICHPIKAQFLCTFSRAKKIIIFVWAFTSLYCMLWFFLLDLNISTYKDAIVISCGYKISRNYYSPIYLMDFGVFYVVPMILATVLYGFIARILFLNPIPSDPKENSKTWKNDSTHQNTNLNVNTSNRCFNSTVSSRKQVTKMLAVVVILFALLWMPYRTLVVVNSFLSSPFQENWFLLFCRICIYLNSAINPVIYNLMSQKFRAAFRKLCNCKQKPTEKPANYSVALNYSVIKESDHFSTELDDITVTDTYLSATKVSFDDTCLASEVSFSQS
Procedure, shortened: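 Kinetic fluorescence (3 min, 1 s resolution) following stimulation with TRH at 1 nM final; HEK293 cells bearing human TRHR; 5 min compound preincubation at RT; concentration-response over 15 points, triplicates.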

[9] = target: Thyrotropin-releasing hormone receptor (Homo sapiens) (UniProt P34981); experiment: qHTS assay to identify small molecule agonists of the thyrotropin-releasing hormone receptor (TRHR) signaling pathway (AID 1346891; calls by dose curve;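 note: HEK293 cells expressing TRHR with calcium dye readout; series mostly up to about 58 µM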)
Procedure, shortened: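 Compounds were tested as agonists at 15 concentrations, in triplicate, on TRHR-Hek293 cells; calcium-sensitive dye fluorescence was recorded for 3 min following addition.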

[10] = qHTS assay to identify small molecule agonists of the progesterone receptor (PR) signaling pathway - cell viability counter screen (AID 1346799; calls by dose curve; note: nearly all actives have a fitted effect of over 45% in size)
Procedure, shortened: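 In parallel with the beta-lactamase readout, cytotoxicity toward PR-UAS-bla HEK293T cells was measured by CellTiter-Glo luminescence following 16 hr compound incubation in 2% charcoal-stripped FBS medium.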
% is set by controls: 0 for no effect and ±100 for the full control effect.

O=C1CCCC(=O)O1
inactive: Potency [1] | Potency [2] | Potency [3] | Potency [4] | outcome [5] | outcome [6] | outcome [7] | outcome [8] | outcome [9]

Nc1cccc(O)c1
inactive: Potency [1] | Potency [2] | Potency [3] | Potency [4] | outcome [5] | outcome [6] | outcome [7] | outcome [8] | outcome [9]

CC(C)(C)c1nnc(NS(=O)(=O)c2ccc(N)cc2)s1
inactive: Potency [1] | Potency [2] | Potency [3] | Potency [4] | outcome [5] | outcome [6] | outcome [7]

COC(=O)c1ccccc1C(=O)c1ccc(OCCN2CCCCC2)cc1
inactive: Potency [1] | Potency [2] | Potency [3] | Potency [4] | outcome [5] | outcome [6] | outcome [7] | outcome [8] | outcome [9]

C=C(C)C(=O)OCC(C)(C)COC(=O)C(=C)C
inactive: Potency [1] | Potency [2] | Potency [3] | Potency [4] | Potency [10] | outcome [6] | outcome [7] | outcome [8] | outcome [9]

COC(=O)CCCCCCCC(=O)OC
inactive: Potency [1] | Potency [2] | Potency [3] | Potency [4] | outcome [5] | outcome [6] | outcome [7] | outcome [8] | outcome [9]

BrCCCCCBr
inactive: Potency [1] | Potency [2] | Potency [3] | Potency [4] | outcome [5] | outcome [6] | outcome [7] | outcome [8] | outcome [9]

C[Si](C)=O
inactive: activity change, negative = cytotoxicity [1] 2.9% [at 8.39 µM] | activation [2] 1.46% [at 8.39 µM] | activity change, negative = inhibition [3] 12.9% [at 8.39 µM] | activity change, negative = cytotoxicity [4] 4.63% [at 8.39 µM] | viability change, negative = cytotoxic [5] 0.719% [at 6.97 µM] | activity change, negative = cytotoxicity [6] 3.98% [at 6.97 µM] | activation [7] -0.731% [at 6.97 µM]

CC(=O)/C=C/C1C(C)=CCC(C)C1(C)C (stereo not given)
inactive: Potency [1] | Potency [2] | Potency [3] | Potency [4] | outcome [5] | outcome [6] | outcome [7]

CC(=O)Nc1cccc(C)c1
inactive: Potency [1] | Potency [2] | Potency [3] | Potency [4] | outcome [5] | outcome [6] | outcome [7]

CN1CCN(CC(=O)N2c3ccccc3C(=O)Nc3cccnc32)CC1
inactive: activity change, negative = cytotoxicity [1] -1.63% [at 8.39 µM] | activation [2] -0.718% [at 8.39 µM] | activity change, negative = inhibition [3] 9.85% [at 8.39 µM] | activity change, negative = cytotoxicity [4] 1.84% [at 8.39 µM] | viability change, negative = cytotoxic [5] -11.9% [at 6.97 µM] | activity change, negative = cytotoxicity [6] -15% [at 6.97 µM] | activation [7] -0.857% [at 6.97 µM]

Cc1cc(Cl)c(C)cc1Cl
inactive: Potency [1] | Potency [2] | Potency [3] | Potency [4] | outcome [5] | outcome [6] | outcome [7] | outcome [8] | outcome [9]

C=C(C)C(=O)OCCN(CC)CC
inactive: Potency [1] | Potency [2] | Potency [3] | Potency [4] | outcome [5] | outcome [6] | outcome [7] | outcome [8] | outcome [9]

Nc1ccc2cc(S(=O)(=O)O)cc(O)c2c1
active: Potency [1] 48.3 µM
inactive: Potency [2] | Potency [3] | Potency [4] | outcome [5] | outcome [6] | outcome [7] | outcome [8] | outcome [9]

COC(=O)C1CC(=O)C(C(=O)OC)CC1=O (stereo not given)
inactive: activity change, negative = cytotoxicity [1] 1.85% [at 8.39 µM] | activation [2] 15.8% [at 8.39 µM] | activity change, negative = inhibition [3] 5.34% [at 8.39 µM] | activity change, negative = cytotoxicity [4] 15.1% [at 8.39 µM] | viability change, negative = cytotoxic [5] -4.8% [at 6.97 µM] | activity change, negative = cytotoxicity [6] -0.722% [at 6.97 µM] | activation [7] 5.28% [at 6.97 µM] | activity, negative = inhibition [8] 1.02% [at 4.65 µM] | activation [9] 0.0574% [at 5.23 µM]

CC1(C)S[C@@H]2[C@H](N=CN3CCCCCC3)C(=O)N2[C@H]1C(=O)O
inactive: Potency [1] | Potency [2] | Potency [3] | Potency [4] | outcome [5] | outcome [6] | outcome [7] | outcome [8] | outcome [9]

CCCCCCCCOS(=O)(=O)O
inactive: Potency [1] | Potency [2] | Potency [3] | Potency [4] | outcome [5] | outcome [6] | outcome [7] | outcome [8] | outcome [9]

Cc1ccccc1N=O
inactive: Potency [1] | Potency [2] | Potency [3] | Potency [4] | outcome [5] | outcome [6] | outcome [7] | outcome [8] | outcome [9]

Cc1cc(C(C)(C)C)c(O)c(C)c1CC1=NCCN1
inactive: Potency [1] | Potency [2] | Potency [3] | Potency [4] | outcome [5] | outcome [6] | outcome [7] | outcome [8] | outcome [9]

OCCCCC(O)CO (stereo not given)
inactive: Potency [1] | Potency [2] | Potency [3] | Potency [4] | outcome [5] | outcome [6] | outcome [7] | outcome [8] | outcome [9]

Cc1cccc(C)c1NC(=O)c1ccccc1C(=O)O
inactive: Potency [1] | Potency [2] | Potency [3] | Potency [4] | outcome [5] | outcome [6] | outcome [7] | outcome [8] | outcome [9]

CN=C(NC#N)Nc1ccc(C2=NNC(=O)CC2C)cc1 (stereo not given)
inactive: Potency [1] | Potency [2] | Potency [3] | Potency [4] | outcome [5] | outcome [6] | outcome [7]

CCCCNC1CC(C)(C)NC(C)(C)C1
inactive: Potency [1] | Potency [2] | Potency [3] | Potency [4] | outcome [5] | outcome [6] | outcome [7] | outcome [8] | outcome [9]
